# Source: PubChem BioAssay (National Center for Advancing Translational Sciences (NCATS))
# Only some compounds are listed: those with a hit (about 8.1% of all), similar ones and a draw of the others.
# Sfp inh: blocks B. subtilis Sfp PPTase activity; Q9F4F7; Biochemical Sfp PPTase activity, qHTS; Potency, µM, inactives show largest response in the series, negative = inhibition, actives largely listed as inhibitors; actives 3.5% (n = 310,000);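 note: the enzyme is Sfp with the accession as filed and its product quenches rhodamine fluorescence; 0% = enzyme reaction without inhibitor and -100% = no enzyme wells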
#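 Sfp 15 nM + cpd, 15 min RT; start w/ rhodamine-CoA 5 uM, BHQ-2-YbbR 12.5 uM (final); 50 mM Hepes pH 7.6, 10 mM MgCl2, 0.01% NP-40, 0.01% BSA; read 525/598 nm at 0 and 30 min.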
# Gal4-VP16 FLuc: Gal4-VP16 reporter inhibition counter-screen | AID 2546 | Drosophila S2 Gal4-VP16 UAS-luciferase, luminescence, 20 h | Potency, µM (doses to about 53.6 µM), for inactives: top-dose activity, negative = inhibition, actives largely listed as inhibitors | actives 3.5% (n = 310,000);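 note: Gal4-VP16 expression switched on by copper sulfate through the metallothionein promoter; % is set by controls: 0 for no effect and ±100 for the full control effect; nearly all actives have a fitted effect of over 50% in size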
# ClpP mod: qHTS Assay for Activators of ClpP | ATP-dependent Clp protease proteolytic subunit (Bacillus subtilis (strain 168)), P80244 | purified B. subtilis ClpP, FRET peptide cleavage, 20 min | Potency, µM (series often up to 57.5 µM), for the others: at the highest dose activity change, negative = active | actives 1.9% (n = 340,000) | AID 651965, 2013; active = well fitted falling curve with a large enough effect; inconclusive = small, poorly fitted or top-dose-only effect; inactive = no such curve, though single readings can be large or run the other way; note: the source files actives as falling curves though it sought activators and does not explain the sign; nearly all actives have a fitted effect of over 65% in size
# Target sequence (P80244 whole entry, looked up): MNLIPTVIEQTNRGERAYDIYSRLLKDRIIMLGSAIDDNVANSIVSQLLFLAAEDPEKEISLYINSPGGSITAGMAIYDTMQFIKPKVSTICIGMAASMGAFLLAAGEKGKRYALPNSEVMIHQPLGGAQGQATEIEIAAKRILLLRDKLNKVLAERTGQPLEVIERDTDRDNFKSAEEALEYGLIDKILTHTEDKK
#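 FRET quenching reversal measured ClpP activation: 10 microg/mL B. subtilis ClpP at pH 8 with the FRET-FV decapeptide, read at 430 nm after 320 nm excitation. The 20-min minus 0-min signal was scaled between DMSO/no-enzyme wells and ADEP (5.8 microM final).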
# Epigenetic reg: derepresses silenced GFP reporter in murine cells. murine LDR cells, GFP reporter derepression, 30 h. Potency, µM (top dose mostly 53.9 µM), inactives show at the highest dose GFP activation, actives largely listed as activators. actives 0.2% (n = 280,000). AID 1865; note: % of control where 0% means no effect; nearly all actives have a fitted effect of over 60% in size
#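 Readout is the number of GFP-expressing murine LDR cells, counted by cytometry following washing. Cells were treated with compound for 30 h at 37 C; the stably integrated CMV-GFP locus is normally silent.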
# PINK1 modulator: PINK1 expression modulation; PINK1 immunofluorescence, high-content cytometry, 24 h; Potency, µM (top dose mostly 76.6 µM), for the others: at the top dose activation (PINK1 increase), hits mostly activators; actives 0.2% (n = 410,000); AID 624263; active = well fitted activation curve with a large enough effect; inconclusive = small, poorly fitted or top-dose-only effect; cell line not stated here; note: % of control where 0% means no effect; nearly all actives have a fitted effect of over 65% in size
#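 Stable cell line, 250 cells/well, 12 h attachment; compounds pinned at 5 concentrations, 24 h; CCCP control. Fixed with nuclear dye, primary antibodies 12 h at 10 degrees C, secondary plus cell stain; laser-scanning cytometer read.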
# RORgamma inh: inhibitors of mouse ROR gamma transcriptional activity; actives 5.4% (n = 310,000); P51450; Drosophila S2 Gal4-RORgamma UAS-luciferase reporter, 20 h; Potency, µM (highest dose often 53.6 µM), for the others: at the top dose activity change, negative = inhibition, usual class: inhibitors; AID 2551; note: % is set by controls: 0 for no effect and ±100 for the full control effect; nearly all actives have a fitted effect of over 60% in size
# Target sequence (P51450 whole entry, looked up, the tested form may be a part): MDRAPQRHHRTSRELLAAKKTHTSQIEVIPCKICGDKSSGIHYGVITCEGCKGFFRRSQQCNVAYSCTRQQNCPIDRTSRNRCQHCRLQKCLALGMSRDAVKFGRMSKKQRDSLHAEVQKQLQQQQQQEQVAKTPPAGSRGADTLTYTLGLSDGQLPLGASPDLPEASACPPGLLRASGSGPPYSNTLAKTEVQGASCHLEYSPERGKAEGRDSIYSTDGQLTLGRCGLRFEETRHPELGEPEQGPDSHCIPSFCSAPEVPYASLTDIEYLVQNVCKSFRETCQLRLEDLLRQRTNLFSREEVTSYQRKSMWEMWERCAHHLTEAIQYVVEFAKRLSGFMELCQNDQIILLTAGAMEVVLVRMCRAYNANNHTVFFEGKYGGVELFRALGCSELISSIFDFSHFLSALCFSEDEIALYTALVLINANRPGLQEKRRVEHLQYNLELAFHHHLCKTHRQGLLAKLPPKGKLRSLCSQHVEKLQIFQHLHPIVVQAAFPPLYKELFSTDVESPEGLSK
#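 Read-out: Photinus luciferase luminescence; inhibitors lower reporter signal. Insect Schneider cells with Gal4-ROR gamma fusion under metallothionein promoter, UAS reporter; 700 uM final copper sulfate induction, 20 hr, ambient temperature.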
# * hit, by the source's call; ? = inconclusive; . = no result shown; [ ] = another dose, or the depositor's remark. Unless noted, calls come from the whole dose curve; as a rule, active = well fitted curve in the direction sought with a large enough effect; inconclusive = small, poorly fitted or top-dose-only effect, or another doubt; inactive = no such curve, though single readings can be large; an effect the other way counts as inactive or inconclusive. Potency is the fitted concentration of half-maximal effect.
SMILES,Sfp inh,Gal4-VP16 FLuc,ClpP mod,Epigenetic reg,PINK1 modulator,RORgamma inh
Cn1ccc2c(OCC(=O)Nc3cc(C(F)(F)F)ccc3Cl)cccc2c1=O,.,.,-12%,1%,2%,.
COc1ccc(OC)c(C(C)NC(=S)NC2CCCCC2)c1 (stereo unspecified),-2%,4µM*,-1%,.,?,4µM*
CCOC(=O)c1[nH]c2ccccc2c1NC(=O)CCN1CC(C)OC(C)C1 (stereo unspecified),14%,0%,-22%,-1%,-1%,-12%
N#Cc1c(-c2ccco2)c2c([nH]c1=S)CCCC2,4.5µM*,-1%,-3%,0%,-2%,9%
COc1ccccc1/C=C/C=N/n1c(C2CCCCC2)n[nH]c1=S,-4%,2.5µM*,-1%,0%,5%,1.4µM*
Cc1c(C(=O)NC(C)(C)C)sc2ncnc(NCCN(C)C)c12,.,.,.,.,0%,.
CCN(CC)c1ccc(NC(=S)NC(=O)c2ccco2)cc1,35µM*,16µM*,1%,3%,2%,4µM*
Cc1n[nH]c(=S)n(/N=C/c2ccccn2)c1=O,50µM*,-7%,1%,0%,-1%,-8%
CCOC(=O)c1cccc(NC(=O)CC2C(=O)N(c3ccc(C)cc3)C(=O)N2Cc2cccc(OC)c2)c1 (stereo unspecified),.,.,-3%,-2%,1%,.
CCOc1cccc(C(=O)NC(=S)Nc2cccc(NC(=O)c3ccccc3Cl)c2)c1,14%,0.63µM*,1%,1%,5%,-40%[10 µM]
COc1ccc(NC(=O)n2ncc3c(C)cccc32)cc1,-5%,2.5µM*,-5%,.,1%,?
COC(=O)c1c(OCc2ccccn2)cc(=O)n2c1CCN(Cc1ccc3nsnc3c1)CC2,.,.,.,.,2%,.
C[C@@H]1CC2[C@@H]3C[C@H](F)C4=CC(=O)C(Cl)=C[C@]4(C)[C@@]3(F)[C@H](O)C[C@]2(C)[C@@]1(O)C(=O)CO (stereo partly specified),13%,9%,.,.,.,-4%
CCOC(=O)c1c(C)[nH]c(N=Nc2cccc(OC)c2)c1C,?,-16%,.,1%,8%,4µM*
CC(=O)CSc1nc(-c2ccccc2)[nH]c1S(=O)(=O)c1ccc(C)cc1,.,.,-1%,0%,-1%,.
NC(=O)c1cc(Cc2ccccc2)sc1NC(=O)c1ccco1,-70%,?,-12%,-11%,4%[38.3 µM],?
COc1ccc([N+](=O)[O-])cc1NC(=O)CSCc1ccc(Br)cc1,-7%,?,-2%,-3%,4%,17%
CN1CCN(CCC(=O)N2c3ccccc3Sc3ccc(Cl)cc32)CC1,89µM*,-7%,0%,3%,.,?
CCc1cc2c(=O)n(CCC(C)C)c(=S)[nH]c2s1,11%,1.4µM*,.,-1%,5%,0.2µM*
COc1ccccc1-c1ocnc1C(=O)N1CCN(C(=O)C(c2ccccc2)c2ccccc2)CC1,89µM*,9%,.,.,-1%,18%
CC(=O)CCc1oc2c([N+](=O)[O-])cccc2c1-c1ccc(C)o1,8.9µM*,?,-2%,0%,0%,-94%
O=c1cc(CN2CCN(c3ccccc3F)CC2)c2cc(O)c(-c3ccccc3)cc2o1,6%,-19%,-1%,-4%,8%,-13%
CCN(CC)CCCNc1cc(C)nc2cc(-c3cccs3)nn12,21%,?,.,0%,7%,11µM*
Cc1ccc(CN2CCSc3ccc(C(=O)NCc4ccccn4)cc32)cc1,50µM*,16%,4%,0%,0%,?
COc1cccc(-n2nc(C(N)=O)c(O)cc2=O)c1,13%,2%,.,-1%,-2%,-1%
SMILES,Sfp inh,Gal4-VP16 FLuc,ClpP mod,Epigenetic reg,PINK1 modulator,RORgamma inh
Cc1cccc(Cn2c(SCc3ccc(C(=O)NCc4ccccc4F)cc3)nc3ccncc32)c1,.,.,-18%,0%,1%,.
C/C(=N\Nc1nc(C)cc(-c2ccccc2)n1)c1ccc(F)cc1,24%,7.1µM*,-1%,.,2%,3.2µM*
O=C(OCC(=O)N1CCOCC1)c1cc2ccccc2oc1=O,.,.,4%,.,2%,.
Cn1c(-c2csc(-c3cccc(C(F)(F)F)c3)n2)n[nH]c1=S,14%,0%,1%,1%,0%,4.5µM*
Cc1occc1-c1nnc(SCCCC(=O)c2ccc(F)cc2)n1C,50µM*,?,-1%,5%,2%,0%
OCC1CCCN(c2nc3cc4c(cc3cc2CNCc2cccc(C(F)(F)F)c2)OCO4)C1 (stereo unspecified),.,.,.,.,0%,.
O=S(=O)(c1cccc(Br)c1)N1CCN(c2nc(-c3cccs3)nc3ccccc23)CC1,.,.,?,.,1%,.
CC1(C)CC(=O)c2c(oc3cc(O)c(O)cc23)C1,56µM*,-5%,-1%,2%,-3%,-26%
CCc1nc(N)c(C#N)c(-c2ccccc2OC)c1C,-4%,0%,28µM*,-1%,0%,-24%
Nc1ccc2cc3ccc(N)cc3nc2c1,-24%,?,.,.,.,-41%[10 µM]
CCOc1ccccc1NC(=O)Cn1c(=O)oc2cc(S(=O)(=O)NCc3ccccc3)ccc21,.,.,-3%,0%,2%,.
COc1ccc(C(=O)c2ccc(OC)c(N)c2)cc1N,2%,-9%,-2%,-2%,.,1.4µM*
COC(=O)C1(C)C=C(Nc2ccc(OC)cc2)C(=O)N1c1ccc(OC)cc1 (stereo unspecified),-14%,3%,.,0%,.,-18%
CC(C)C1=C2OC(N)=C(C#N)C(C#N)=C2C(C)CC1 (stereo unspecified),79µM*,-20%,?,1%,1%[38.3 µM],12%
